T cruzi growth-1 – T. cruzi intracellular proliferation inhibitors, primary screen, cell-based, beta-gal Tulahuen parasites, NIH3T3 host, luminescence | AID 624255, 2012 | T. cruzi beta-gal in NIH3T3, GalScreen luminescence, 90 h | inhibition, % at 8.34 µM | hit rate 5.9% among 77,000;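 active = mean inhibition above about 93%, with at least 55% of replicates each passing it, limit read from the data, passing the limit was not always enough; inconclusive = only one of those two conditions holds; inactive = neither condition holds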
Pf Dd2 inh – P. falciparum Dd2 growth inhibitors, primary screen, SYBR Green fluorescence, single dose replicates; hit rate 2.3% among 94,000; 72 h; hits give low values; activity change, % at 10 µM; in the data active = activity change below about -80%; inconclusive = no clear call, values can overlap the other calls
C diff HTS – C. difficile growth inhibitors, primary screen, HTS; hit rate 0.25% among 86,000; growth activity, negative = inhibition, % at 16 µg/mL (by protocol); Clostridium difficile clinical isolate growth, OD600, 24 h; hits give low values;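 active = mean growth activity at or below -80% and every replicate also at or below -80%; inconclusive = mean at or below -80% but some replicate above -80%; inactive = mean growth activity above -80%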;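 also: 0% = DMSO wells and -100% = levofloxacin 16 µg/mL wells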
T cruzi growth-2 – T. cruzi intracellular proliferation inhibitors, confirmation, cell-based, NIH3T3 host, beta-gal parasite, luminescence, cherry-pick; T. cruzi beta-gal in NIH3T3, GalScreen luminescence, 90 h; hit rate 72% among 5,600; AID 651739, 2012; inhibition, % at 8.35 µM; shares compounds with T cruzi growth-1;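 active = mean replicate inhibition above about 95% and at least 55% of replicates individually reaching it, limit read from the data; inconclusive = only one of the two criteria is met; inactive = neither criterion is met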
T cruzi growth-3 – inhibitors of intracellular T. cruzi replication, confirmation, NIH3T3 host cells, beta-gal parasites, cherry-pick, set 2; inhibition, % at 2.09 µM; shares compounds with T cruzi growth-1; T. cruzi beta-gal in NIH3T3, GalScreen luminescence, 90 h; AID 651740, 2012; hit rate 21% among 5,600;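 active = mean inhibition above about 95%, with at least 55% of replicates also reaching it, limit read from the data; inconclusive = meets just one of the two conditions; inactive = meets neither condition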;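 also: plate controls were neutral control median for no effect and positive control median for full effect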
NIH3T3 tox – cytotoxicity in mouse NIH/3T3 fibroblasts, confirmation, cytotoxicity control for T. cruzi proliferation inhibitor project, cell-based, cherry-pick, single point. hit rate 14% among 5,600. shares compounds with T cruzi growth-1. NIH/3T3 viability, CellTiter-Glo ATP luminescence, 90 h. cytotoxicity (signal decrease), % at 8.35 µM;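 active = mean signal decrease across replicates above about 35% based on untreated-well scatter, with enough replicates individually passing, limit read from the data; inconclusive = no rule stated though some were filed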;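 also: 0% = median of neutral control wells and 100% = median of positive control wells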
3T3 cytotox 2 – NIH/3T3 fibroblast cytotoxicity, confirmation, cytotoxicity control, cell-based, cherry-pick, single point, set 2; shares compounds with T cruzi growth-1; NIH/3T3 viability, CellTiter-Glo ATP luminescence, 90 h; inhibition, % at 24.9 µM; hit rate 56% among 5,600; AID 651744, 2012;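 active = mean loss of cell viability signal at or above a set limit, and enough replicates individually reaching it; inconclusive = meets only the mean limit or only the replicate share; inactive = meets neither condition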;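 also: 0% = median of neutral control wells and 100% = median of positive control wells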
Starred values were filed as active, the others as inactive; ? = inconclusive; · = no result given. An excerpt weighted towards active compounds, which were near 6.8% of everything screened.

SMILES | T cruzi growth-1 | Pf Dd2 inh | C diff HTS | T cruzi growth-2 | T cruzi growth-3 | NIH3T3 tox | 3T3 cytotox 2
C[C@H]1CN([C@@H](C)CO)C(=O)c2cccc(NC(=O)c3nc4ccccc4s3)c2O[C@H]1CN(C)Cc1ccc(-c2ccccc2)cc1 | 102* | -18 | 4 | 102* | 83 | 25 | 22
CCS(=O)(=O)N1[C@H](C#N)[C@@H](c2ccc(C#Cc3ccccc3F)cc2)[C@H]1CO | 34 | 3 | 1 | · | · | · | ·
C[C@H]1CCCCO[C@H](CN(C)C(=O)Nc2cccc3ccccc23)[C@@H](C)CN([C@@H](C)CO)C(=O)c2cc(NC(=O)Nc3ccc4c(c3)OCO4)ccc2O1 | 71 | -46 | -11 | · | · | · | ·
CO[C@@H]1CN(C)C(=O)c2ccc(NC(C)=O)cc2OC[C@H](C)N(C(=O)C2CCC2)C[C@@H]1C | -32 | 8 | 1 | · | · | · | ·
C[C@@H]1CN([C@H](C)CO)C(=O)Cc2cc(NS(=O)(=O)c3ccc(Cl)cc3)ccc2O[C@H]1CN(C)Cc1ccc(Oc2ccccc2)cc1 | 47 | -5 | 85 | · | · | · | ·
Cc1ccc(S(=O)(=O)N(C)C[C@H]2Oc3cc(C#CC4CCCC4)ccc3S(=O)(=O)N([C@H](C)CO)C[C@@H]2C)cc1 | 127* | -55 | 15 | 100* | 108* | 11 | 51*
CCCNC(=O)Nc1ccc2c(c1)C(=O)N(C)[C@H]1CC[C@@H](CC(=O)NCc3ccccc3)O[C@@H]1CO2 | -27 | -10 | -5 | · | · | · | ·
COc1ccc(NC(=O)Nc2ccc3c(c2)C(=O)N([C@@H](C)CO)C[C@@H](C)[C@H](CN(C)C(=O)Nc2ccc(C(F)(F)F)cc2)OCCCC[C@H](C)O3)cc1 | ? | -11 | -7 | 103* | 100* | 4 | 19
CNC[C@@H]1Oc2cc(C#CCC3CCCC3)ccc2S(=O)(=O)N([C@@H](C)CO)C[C@@H]1C | ? | -66 | 30 | 87 | 71 | 51* | 106*
C[C@H](CO)N1C[C@H](C)[C@H](CN(C)Cc2cccnc2)Oc2cc(-c3ccccc3F)ccc2S1(=O)=O | 87 | -2 | 1 | · | · | · | ·
COc1ccccc1C#Cc1ccc([C@@H]2[C@@H](CO)N3CCCCN(CCC(F)(F)F)C[C@H]23)cc1 | 105* | -82* | 57 | 91 | 110* | 98* | 104*
COc1ccc(CN(C)C[C@@H]2OCCCC[C@H](C)Oc3ccc(NC(=O)C4CCCCC4)cc3C(=O)N([C@@H](C)CO)C[C@H]2C)cc1 | 80 | -69 | -7 | · | · | · | ·
C[C@@H]1CN([C@@H](C)CO)S(=O)(=O)c2ccc(C#Cc3ccccn3)cc2O[C@@H]1CN(C)C | · | 22 | -1 | · | · | · | ·
Cc1ccc(-c2ccc([C@H]3[C@H](CO)N4CCCCN(C(=O)c5ccc(F)cc5)C[C@@H]34)cc2)cc1 | 103* | 4 | 33 | ? | 41 | 22 | 106*
CC(C)C#Cc1ccc2c(c1)O[C@H](CN(C)Cc1ccccn1)[C@@H](C)CN([C@H](C)CO)S2(=O)=O | ? | -72 | 29 | 102* | 74 | 65* | 54*
C[C@@H]1CN([C@H](C)CO)S(=O)(=O)c2ccc(-c3ccccc3)cc2O[C@@H]1CN(C)Cc1cccc(F)c1 | 124* | -52 | 4 | 112* | 88 | 12 | 104*
C[C@@H]1CN([C@H](C)CO)C(=O)c2cc(NC(=O)Nc3cccc4ccccc34)ccc2O[C@@H](C)CCCCO[C@@H]1CN(C)C(=O)c1ccccc1 | 25 | -69 | 1 | · | · | · | ·
C[C@@H]1CN([C@@H](C)CO)C(=O)c2cc(NC(=O)Nc3ccc4c(c3)OCO4)ccc2O[C@H]1CN(C)Cc1ccc(C(=O)Nc2ccccc2N)cc1 | · | -73 | -1 | · | · | · | ·
COc1ccc(S(=O)(=O)Nc2ccc3c(c2)C(=O)N([C@H](C)CO)C[C@H](C)[C@H](CN(C)Cc2ccc4c(c2)OCO4)O3)cc1 | · | -20 | 1 | · | · | · | ·
C[C@@H]1CN([C@@H](C)CO)C(=O)c2cc(NC(=O)CCCCCC(=O)Nc3ccccc3N)ccc2O[C@@H]1CN(C)Cc1ccc2c(c1)OCO2 | · | -64 | 0 | · | · | · | ·
C[C@@H](NC(=O)C[C@@H]1CC[C@@H](NC(=O)C2CCOCC2)[C@H](CO)O1)c1ccccc1 | 19 | -10 | 1 | · | · | · | ·
CCNC(=O)C[C@@H]1CC[C@@H]2[C@H](COC[C@H](O)CN2C(=O)Nc2ccc(Cl)c(Cl)c2)O1 | -14 | -4 | · | · | · | · | ·
